# Test results as given in paper PMC7862700, “An all-to-all approach to the identification of sequence-specific readers for epigenetic DNA modifications on cytosine”.
# Legend:
# Assay in all cases: DAPPL (digital affinity profiling via proximity ligation, sequencing); 10 mM Tris-HCl pH 7.5, 50 mM NaCl, 1 mM DTT, 4% glycerol, room temperature, 30 min; GST-TFs on glutathione beads, 16-mer random dsDNA library, 0.1% formaldehyde crosslink after washing; high values mean tight binding
# FEV = target: T1, FEV (Homo sapiens, UniProt Q99581 1-238); details: protein: recombinant; tags: N-terminal GST; dsDNA, one strand shown
# T1 sequence: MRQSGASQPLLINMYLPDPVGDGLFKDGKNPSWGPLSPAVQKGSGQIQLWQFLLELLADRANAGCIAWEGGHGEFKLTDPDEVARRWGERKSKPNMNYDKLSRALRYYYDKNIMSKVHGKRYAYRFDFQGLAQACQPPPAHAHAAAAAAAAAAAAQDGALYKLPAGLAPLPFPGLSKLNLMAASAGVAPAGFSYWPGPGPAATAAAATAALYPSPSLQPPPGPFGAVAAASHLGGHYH
# Summary of the method: (§1)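 After expression in yeast as GST fusions, human transcription factors were bound to glutathione beads, DNA-barcoded and mixed with a tag-only sample. The pools were incubated with 200 nmole of a 16-mer random double-stranded DNA library in Tris/NaCl/DTT/glycerol buffer (30 min, room temperature), washed and crosslinked with 0.1% formaldehyde. Proximity ligation with BsaI/T4 ligase ran for 1 h at 37 °C, before PCR amplification and sequencing on an Illumina NextSeq500. Binding signal is a hexamer's read frequency for a factor divided by its frequency for the tag-only sample.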
# ETV5 = ETV5 (Homo sapiens, UniProt P41161 1-510); details: protein: recombinant; tags: N-terminal GST; dsDNA, one strand shown
# ETV5, sequence (P41161 whole entry): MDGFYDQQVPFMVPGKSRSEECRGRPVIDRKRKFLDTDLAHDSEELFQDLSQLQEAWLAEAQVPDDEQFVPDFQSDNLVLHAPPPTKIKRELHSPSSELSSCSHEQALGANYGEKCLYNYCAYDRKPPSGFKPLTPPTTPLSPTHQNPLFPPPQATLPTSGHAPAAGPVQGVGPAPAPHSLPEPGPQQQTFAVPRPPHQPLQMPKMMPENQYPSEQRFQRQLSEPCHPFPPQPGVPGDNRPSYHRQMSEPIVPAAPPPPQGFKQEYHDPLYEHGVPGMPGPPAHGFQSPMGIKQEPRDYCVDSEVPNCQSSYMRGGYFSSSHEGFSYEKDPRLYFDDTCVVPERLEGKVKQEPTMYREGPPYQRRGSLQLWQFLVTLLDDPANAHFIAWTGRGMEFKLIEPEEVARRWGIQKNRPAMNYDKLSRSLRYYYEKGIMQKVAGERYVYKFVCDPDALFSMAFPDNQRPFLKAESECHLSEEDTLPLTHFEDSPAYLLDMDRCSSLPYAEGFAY
# Summary of the method: as §1
# HSF1 = HSF1 (Homo sapiens, UniProt Q00613 1-529); details: protein: recombinant; tags: N-terminal GST; chain copies: 3; dsDNA, one strand shown
# HSF1, sequence (Q00613 whole entry): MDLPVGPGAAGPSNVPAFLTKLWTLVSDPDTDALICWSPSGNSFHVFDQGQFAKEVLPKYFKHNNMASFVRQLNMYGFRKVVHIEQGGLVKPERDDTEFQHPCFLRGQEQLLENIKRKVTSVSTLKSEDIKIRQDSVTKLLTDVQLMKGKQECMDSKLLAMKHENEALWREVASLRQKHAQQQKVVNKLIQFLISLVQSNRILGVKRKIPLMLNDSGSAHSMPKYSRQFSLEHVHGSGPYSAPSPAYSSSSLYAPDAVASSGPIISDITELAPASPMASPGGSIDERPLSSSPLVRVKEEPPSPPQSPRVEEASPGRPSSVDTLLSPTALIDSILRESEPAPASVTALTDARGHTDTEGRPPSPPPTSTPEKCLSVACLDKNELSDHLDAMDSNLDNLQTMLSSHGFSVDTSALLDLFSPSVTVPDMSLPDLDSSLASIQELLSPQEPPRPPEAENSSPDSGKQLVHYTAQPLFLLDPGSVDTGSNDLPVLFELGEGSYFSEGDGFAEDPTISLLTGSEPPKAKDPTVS
# Summary of the method: as §1
# SPIC = target: T2, SPIC (Homo sapiens, UniProt Q8N5J4 1-248); details: protein: recombinant; tags: N-terminal GST; dsDNA, one strand shown
# T2 sequence: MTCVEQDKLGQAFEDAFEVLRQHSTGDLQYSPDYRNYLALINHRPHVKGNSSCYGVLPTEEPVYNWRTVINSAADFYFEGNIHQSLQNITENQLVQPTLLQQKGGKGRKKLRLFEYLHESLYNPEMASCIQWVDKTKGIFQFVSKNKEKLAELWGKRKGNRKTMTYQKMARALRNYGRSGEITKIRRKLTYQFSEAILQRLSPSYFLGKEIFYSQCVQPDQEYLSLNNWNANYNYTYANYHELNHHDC
# Summary of the method: as §1
# ELF4 = ELF4 (Homo sapiens, UniProt Q99607 1-663); details: protein: recombinant; tags: N-terminal GST; dsDNA, one strand shown
# ELF4, sequence (Q99607 whole entry): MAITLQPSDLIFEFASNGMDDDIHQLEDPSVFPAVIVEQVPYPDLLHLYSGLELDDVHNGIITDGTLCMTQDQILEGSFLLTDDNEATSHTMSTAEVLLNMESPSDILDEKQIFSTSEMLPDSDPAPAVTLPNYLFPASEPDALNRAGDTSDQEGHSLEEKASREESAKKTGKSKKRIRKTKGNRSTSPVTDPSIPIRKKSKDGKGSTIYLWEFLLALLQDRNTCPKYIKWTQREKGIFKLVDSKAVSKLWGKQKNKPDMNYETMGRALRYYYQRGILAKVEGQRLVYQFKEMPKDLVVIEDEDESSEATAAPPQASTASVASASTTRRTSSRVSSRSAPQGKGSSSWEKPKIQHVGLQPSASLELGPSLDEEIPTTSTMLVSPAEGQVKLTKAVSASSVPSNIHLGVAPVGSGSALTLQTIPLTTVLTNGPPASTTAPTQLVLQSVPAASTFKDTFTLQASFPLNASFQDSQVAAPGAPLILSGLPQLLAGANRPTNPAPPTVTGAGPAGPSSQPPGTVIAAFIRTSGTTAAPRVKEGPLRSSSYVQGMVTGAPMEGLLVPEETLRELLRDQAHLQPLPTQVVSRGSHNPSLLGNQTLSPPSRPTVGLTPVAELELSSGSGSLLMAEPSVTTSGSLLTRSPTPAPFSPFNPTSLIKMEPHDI
# Summary of the method: as §1
# ELK4 = target: T3, ELK4 (Homo sapiens, UniProt P28324-2 1-405); details: protein: recombinant; tags: N-terminal GST; dsDNA, one strand shown
# T3 sequence: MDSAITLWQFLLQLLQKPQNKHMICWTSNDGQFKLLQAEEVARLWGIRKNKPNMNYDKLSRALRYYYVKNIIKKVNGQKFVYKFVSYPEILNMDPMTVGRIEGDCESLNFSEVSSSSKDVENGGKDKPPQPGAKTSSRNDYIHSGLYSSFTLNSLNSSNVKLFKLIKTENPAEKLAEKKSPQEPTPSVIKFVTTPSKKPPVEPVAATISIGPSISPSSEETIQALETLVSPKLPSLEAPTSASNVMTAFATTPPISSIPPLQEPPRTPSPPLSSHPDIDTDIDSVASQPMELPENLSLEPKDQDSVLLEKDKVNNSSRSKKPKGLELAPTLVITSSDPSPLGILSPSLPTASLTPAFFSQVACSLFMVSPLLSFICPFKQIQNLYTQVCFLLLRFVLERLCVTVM
# Summary of the method: as §1
# ETV2 = target: T4, ETV2 (Homo sapiens, UniProt O00321 1-342); details: protein: recombinant; tags: N-terminal GST; dsDNA, one strand shown
# T4 sequence: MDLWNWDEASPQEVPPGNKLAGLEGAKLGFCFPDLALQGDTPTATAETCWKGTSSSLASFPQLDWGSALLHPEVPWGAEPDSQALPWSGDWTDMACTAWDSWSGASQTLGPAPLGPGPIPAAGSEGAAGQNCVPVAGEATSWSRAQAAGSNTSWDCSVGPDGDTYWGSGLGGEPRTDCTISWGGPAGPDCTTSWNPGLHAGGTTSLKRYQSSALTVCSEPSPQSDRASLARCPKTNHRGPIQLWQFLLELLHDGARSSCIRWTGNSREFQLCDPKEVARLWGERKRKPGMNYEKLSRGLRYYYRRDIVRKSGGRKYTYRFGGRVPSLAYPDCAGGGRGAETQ
# Summary of the method: as §1
# ELF3 = target: T5, ELF3 (Homo sapiens, UniProt P78545 1-371); details: protein: recombinant; tags: N-terminal GST; dsDNA, one strand shown
# T5 sequence: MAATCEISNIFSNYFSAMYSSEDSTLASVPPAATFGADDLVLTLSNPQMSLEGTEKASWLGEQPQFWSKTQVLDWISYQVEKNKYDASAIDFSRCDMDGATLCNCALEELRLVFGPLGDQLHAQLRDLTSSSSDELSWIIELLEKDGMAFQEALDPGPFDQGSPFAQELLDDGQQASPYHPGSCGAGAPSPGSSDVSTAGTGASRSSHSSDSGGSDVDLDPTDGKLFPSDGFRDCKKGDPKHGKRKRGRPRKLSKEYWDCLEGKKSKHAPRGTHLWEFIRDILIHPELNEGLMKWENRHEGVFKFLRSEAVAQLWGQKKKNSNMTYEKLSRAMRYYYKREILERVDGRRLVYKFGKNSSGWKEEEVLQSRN
# Summary of the method: as §1
# ETV1 = ETV1 (Homo sapiens, UniProt P50549 1-477); details: protein: recombinant; tags: N-terminal GST; dsDNA, one strand shown
# ETV1, sequence (P50549 whole entry): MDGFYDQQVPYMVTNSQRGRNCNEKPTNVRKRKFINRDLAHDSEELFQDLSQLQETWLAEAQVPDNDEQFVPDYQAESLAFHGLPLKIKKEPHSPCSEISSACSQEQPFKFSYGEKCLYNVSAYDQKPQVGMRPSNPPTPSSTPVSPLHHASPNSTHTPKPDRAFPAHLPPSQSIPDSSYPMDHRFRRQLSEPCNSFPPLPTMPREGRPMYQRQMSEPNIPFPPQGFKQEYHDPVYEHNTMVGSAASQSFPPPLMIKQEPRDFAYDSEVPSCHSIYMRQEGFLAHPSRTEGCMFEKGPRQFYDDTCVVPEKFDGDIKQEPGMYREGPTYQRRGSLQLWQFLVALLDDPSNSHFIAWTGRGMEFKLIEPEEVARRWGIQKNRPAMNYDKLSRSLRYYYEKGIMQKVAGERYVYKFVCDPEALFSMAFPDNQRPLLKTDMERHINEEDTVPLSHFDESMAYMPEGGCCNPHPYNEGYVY
# Summary of the method: as §1
Sequence,binding signal (FEV),binding signal (ETV5),binding signal (HSF1),binding signal (SPIC),binding signal (ELF4),binding signal (ELK4),binding signal (ETV2),binding signal (ELF3),binding signal (ETV1)
ACGGAA,"1.83 fold enrichment (6-mer frequency, TF over GST control)","1.94 fold enrichment (6-mer frequency, TF over GST control)","1.01 fold enrichment (6-mer frequency, TF over GST control)","1.69 fold enrichment (6-mer frequency, TF over GST control)","1.61 fold enrichment (6-mer frequency, TF over GST control)","1.5 fold enrichment (6-mer frequency, TF over GST control)","1.75 fold enrichment (6-mer frequency, TF over GST control)","1.89 fold enrichment (6-mer frequency, TF over GST control)","1.85 fold enrichment (6-mer frequency, TF over GST control)"
GCACTC,"1.31 fold enrichment (6-mer frequency, TF over GST control)","1.38 fold enrichment (6-mer frequency, TF over GST control)","1.06 fold enrichment (6-mer frequency, TF over GST control)","1.25 fold enrichment (6-mer frequency, TF over GST control)","1.31 fold enrichment (6-mer frequency, TF over GST control)","1.33 fold enrichment (6-mer frequency, TF over GST control)","1.36 fold enrichment (6-mer frequency, TF over GST control)","1.41 fold enrichment (6-mer frequency, TF over GST control)","1.33 fold enrichment (6-mer frequency, TF over GST control)"
CCATTC,"1.06 fold enrichment (6-mer frequency, TF over GST control)","1.11 fold enrichment (6-mer frequency, TF over GST control)","1.15 fold enrichment (6-mer frequency, TF over GST control)","1.14 fold enrichment (6-mer frequency, TF over GST control)","1.18 fold enrichment (6-mer frequency, TF over GST control)","1.22 fold enrichment (6-mer frequency, TF over GST control)","1.25 fold enrichment (6-mer frequency, TF over GST control)","1.05 fold enrichment (6-mer frequency, TF over GST control)","1.14 fold enrichment (6-mer frequency, TF over GST control)"
GAAAAC,"1.08 fold enrichment (6-mer frequency, TF over GST control)","1.13 fold enrichment (6-mer frequency, TF over GST control)","1.08 fold enrichment (6-mer frequency, TF over GST control)","1.21 fold enrichment (6-mer frequency, TF over GST control)","1.12 fold enrichment (6-mer frequency, TF over GST control)","1.16 fold enrichment (6-mer frequency, TF over GST control)","1.04 fold enrichment (6-mer frequency, TF over GST control)","1.08 fold enrichment (6-mer frequency, TF over GST control)","1.13 fold enrichment (6-mer frequency, TF over GST control)"
GAAATG,"1.77 fold enrichment (6-mer frequency, TF over GST control)","1.7 fold enrichment (6-mer frequency, TF over GST control)","1.1 fold enrichment (6-mer frequency, TF over GST control)","1.56 fold enrichment (6-mer frequency, TF over GST control)","1.49 fold enrichment (6-mer frequency, TF over GST control)","1.65 fold enrichment (6-mer frequency, TF over GST control)","1.55 fold enrichment (6-mer frequency, TF over GST control)","1.78 fold enrichment (6-mer frequency, TF over GST control)","1.58 fold enrichment (6-mer frequency, TF over GST control)"
CGTTCC,"1.5 fold enrichment (6-mer frequency, TF over GST control)","1.47 fold enrichment (6-mer frequency, TF over GST control)","1.44 fold enrichment (6-mer frequency, TF over GST control)","1.51 fold enrichment (6-mer frequency, TF over GST control)","1.47 fold enrichment (6-mer frequency, TF over GST control)","1.31 fold enrichment (6-mer frequency, TF over GST control)","1.33 fold enrichment (6-mer frequency, TF over GST control)","1.27 fold enrichment (6-mer frequency, TF over GST control)","1.47 fold enrichment (6-mer frequency, TF over GST control)"
GTGTTC,"1.08 fold enrichment (6-mer frequency, TF over GST control)","1.14 fold enrichment (6-mer frequency, TF over GST control)","1.12 fold enrichment (6-mer frequency, TF over GST control)","1.36 fold enrichment (6-mer frequency, TF over GST control)","1.12 fold enrichment (6-mer frequency, TF over GST control)","1.25 fold enrichment (6-mer frequency, TF over GST control)","1.15 fold enrichment (6-mer frequency, TF over GST control)","1.19 fold enrichment (6-mer frequency, TF over GST control)","1.14 fold enrichment (6-mer frequency, TF over GST control)"
TCTGTC,"1.13 fold enrichment (6-mer frequency, TF over GST control)","1.18 fold enrichment (6-mer frequency, TF over GST control)","1.07 fold enrichment (6-mer frequency, TF over GST control)","1.3 fold enrichment (6-mer frequency, TF over GST control)","1.13 fold enrichment (6-mer frequency, TF over GST control)","1.27 fold enrichment (6-mer frequency, TF over GST control)","1.19 fold enrichment (6-mer frequency, TF over GST control)","1.19 fold enrichment (6-mer frequency, TF over GST control)","1.23 fold enrichment (6-mer frequency, TF over GST control)"
